Structures are written as SMILES.

The test system of this assay is HepG2. Kind of assay: GSK_TCMDC: Percent inhibition of human HepG2 cell line. Test compounds present at 10uM. Type of assay: functional.
The Inhibition is the percentage by which the read-out fell short of the control. Low values mean a response near the control, high ones a response far below the control. The compound `COc1ccc(CN2CCC(CN3CC4(OC3=O)c3ccccc3-c3ccccc34)C2)c(O)c1` (stereo not given) displayed an Inhibition of 22%. To `COc1ccc(-c2cccc(NC(=O)c3cccc(F)c3)c2)cc1CN1CCCN(C)CC1.O=C(O)C(F)(F)F` belongs 42%. To `O=C(Nc1cccc(-c2nn3ccccc3c2-c2ccnc(Nc3ccc(Cc4ccncc4)cc3)n2)c1)c1c(F)cccc1F` belongs 43%; to `O=C(O)C(F)(F)F.O=C1CCCN1CCCNCc1cccc(-c2ccc(-c3nc4ccccc4[nH]3)s2)c1`, 0%; to `CCc1ccc(NC(=O)c2ccc(CN3CCCN(CC4CCCCC4)CC3)cc2)cc1.O=C(O)C(F)(F)F`, 48%. `Clc1cccc(-c2nc(Nc3ccnc(-c4ccc(CN5CCOCC5)cc4)c3)c3ccccc3n2)c1` showed an Inhibition of 8%. To `O=[N+]([O-])c1ccc(N/C(=N\c2ccccc2Br)NC2CCCc3ccccc32)c(O)c1` (stereo not given) belongs 0%; to `CS(=O)(=O)NCCCNCc1ccc(-c2ccc(-c3nc4cc(F)ccc4[nH]3)cc2)cc1.O=C(O)C(F)(F)F`, 17%. Compound `CCOC(=O)c1ccc(NC(=O)Nc2cccc(-c3ccc(-c4nc5cccc(C)c5[nH]4)s3)c2)cc1` registered an Inhibition of 44%. `CCN(CC)CCNC(=O)c1ccc(NC(=O)c2cc(-c3ccncc3)nc3ccccc23)cc1` had an Inhibition of 1%. To `Fc1ccccc1-c1cc(Nc2ccncc2)nc(-c2cccnc2)n1` belongs 91%; to `O=C(Nc1ccc(S(=O)(=O)N2CCCCC2)cc1)c1cc(-c2ccccc2O)n[nH]1`, 13%; to `COc1ccc(NC(=O)CCNc2cc(C)nc(NCc3cccc(C)c3)n2)cc1.O=C(O)C(F)(F)F`, 14%. To `Cc1cc(-c2ccc3occ(CCN)c3c2)cnc1N` belongs 0%; to `Cc1nc(N)nc(N)c1CCCOc1ccccc1Br`, 53%; to `CSc1cccc(NC(=O)Nc2ccc(I)c(OCCN(C)C)c2)c1`, 14%. Next, `CC1(C)Cc2c(oc3ncn(CCn4cnc5oc6c(c5c4=N)CC(C)(C)SC6)c(=N)c23)CS1`: 0%. As for `COc1ccc2nccc([C@@H](O)CN3CCC(NCc4cnc5c(c4)NC(=O)CS5)CC3)c2c1.O=C(O)C(=O)O`, the Inhibition stood at 0%. Next, `Br.Oc1ccc(CCNCCCCCCNCCc2ccc(Cl)c(Cl)c2)cc1O`: 21%. To `O=C(Nc1ccc(OC(F)(F)F)cc1)NC1CCN(c2ccnc3ccccc23)CC1.O=C(O)C(F)(F)F` belongs 40%; to `O=S(=O)(c1c(Cl)cc(Cl)cc1Cl)N1CCCCC(c2ccc(F)c(F)c2)=N1`, 5%. Next, `CCNC(C)(C)CN(Cc1ccc(-c2ccc(C(F)(F)F)cc2)cc1)C(=O)Cn1c(CCc2cccc(F)c2F)nc(=O)c2ccccc21.O=C(O)C(O)C(O)C(=O)O`: 47%; `Cc1cc(Nc2ccccc2)nc(NCCOc2ccccc2)n1.Cl`: 0%; `Cl.O=c1n(CC2CCCCC2)c2cc(Cl)cc(OCCNc3ccncc3)c2n1CC1CCCCC1`: 2%. As for `COc1cc(C)c(C(O)CNC(C)CCc2ccccc2)cc1C.Cl` (stereo not given), the Inhibition is reported as 1%. `O=C(O)C(F)(F)F.c1ccc2[nH]c(-c3ccc(-c4ccc(CNC5CC5)cc4)s3)nc2c1` displayed an Inhibition of 25%. To `Cc1ccccc1C1CCN(C2CCC(NC(=O)c3ccc(-c4cc(C(F)(F)F)nn4C)s3)CC2)CC1` (stereo not given) belongs 42%; to `Cc1ccccc1N1CCN(c2ncc(C(=O)NC3CC3)cc2Cl)CC1.O=C(O)C(F)(F)F`, 23%. Next, `CCC(C)(CC)C(=O)n1ncc2c3c(N)nc(N)nc3ccc21`: 73%. To `COc1ccc(S(=O)(=O)N(c2cc(Br)cc3c2OCC3)S(=O)(=O)c2ccc(OC)c(N3CCN(C)CC3)c2)cc1N1CCN(C)CC1` belongs 67%; to `Nc1ncnc2c1ncn2C(CO)Cc1ccc(O)cc1` (stereo not given), 0%; to `CCCCc1ccc2[nH]c(NC(=O)OC)nc2c1` [PARBENDAZOLE], 26%. As to `COc1ccc(C2CC(c3cccs3)=NN2C(=O)c2ccccc2)cc1OC` (stereo not given), the Inhibition amounted to 5%. To `Cc1ccc2[nH]c(-c3ccccc3N)cc2c1` belongs 11%; to `CN1CCC(N(Cc2ccc(-c3ccc(Cl)cc3)cc2)C(=O)Cn2c(CCc3cccc(F)c3F)cc(=O)c3ccccc32)CC1.O=C(O)C(O)C(O)C(=O)O`, 93%; to `COc1cccc(CCc2cccc(CNC(C)=O)c2)c1`, 2%.

On to `CN1CCN(Cc2ccc(-c3ccc4c(Nc5ccc(F)cc5Cl)ccnc4c3)o2)CC1`, for which the Inhibition came to 8%. To `O=C(c1cc(-c2cccs2)n[nH]1)N1CCN(S(=O)(=O)c2ccc(Cl)cc2)CC1` belongs 0%; to `O=C(Nc1cccc(CN2CCN(Cc3ccc(O)cc3)CC2)c1)c1cc2ccccc2s1.O=C(O)C(F)(F)F`, 15%. To `C[C@@H]1CN(C(c2cccc(O)c2)c2cccc(C(=O)N(C)c3cccc(F)c3)c2)[C@@H](C)CN1C(c1cccc(O)c1)c1cccc(C(=O)N(C)c2cccc(F)c2)c1.Cl` (stereo not given in full) belongs 0%.

The values above are taken from ChEMBL document CHEMBL1157539, “Thousands of chemical starting points for antimalarial lead identification” (Nature, 2010).
